# Hits are enriched below; roughly 2.7% of the tested compounds scored in any of these assays.
# Nrf2 block – Nrf2 qHTS screen for inhibitors. A549 ARE-Fluc reporter, luciferase luminescence, 18-24 h. Potency, µM (top dose mostly 46 µM), without a hit: at the top dose activity change, negative = inhibition, hits mostly inhibitors. 360,000 compounds, 2.1% hits. AID 504444, 2011; note: potency is the fitted concentration of half-maximal effect; % is set by controls: 0 for no effect and ±100 for the full control effect; nearly all actives have a fitted effect of over 60% in size
#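 A549 ARE_Fluc cells (5000/well, 5% FBS OPTI-MEM) pre-incubated 2 h, then treated with compounds 18-24 h at 37C/5% CO2 in concentration-response. CellTiter-Fluor viability read first; BugLite luciferase luminescence after 15 min at room temperature gives Nrf2 activity.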
# LDHA block – qHTS assay for inhibitors of human lactate dehydrogenase | L-lactate dehydrogenase A chain (Homo sapiens), P00338 | purified LDHA, NADH/diaphorase-resazurin fluorescence; active compounds read low | activity change, % (values are at about 110 or 230 µM) | 480,000 compounds, 0.15% hits; in the data active = activity change below about -30%; inconclusive = mostly about -25% to -30%;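 note: plate controls were DMSO wells for no effect and wells without enzyme for full effect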
#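 LDH5 2 nM; NADH 0.06 mM, pyruvate 0.2 mM; 200 mM Tris pH 7.4, EDTA, Tween-20; 5 min RT. Detection: diaphorase 0.133 mg/mL + resazurin 37 µM, fluorescence ex540/em590 at 0 and 20 min; normalized to enzyme-free and DMSO wells.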
# Nrf2 activator – qHTS of Nrf2 Activators; 410,000 compounds, 0.31% hits; Potency, µM (highest dose often 46.1 µM), inactives show at the top dose activation, most hits filed as activators; AREc32 ARE-luciferase reporter (MCF7-derived line), luminescence, 24 h; note: potency is the fitted concentration of half-maximal effect; % of control where 0% means no effect; nearly all actives have a fitted effect of over 65% in size
#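 AREc32 cells carrying an ARE-driven firefly luciferase, 1000 cells/well in OPTI-MEM with 5% FBS, dosed after overnight attachment and incubated 24 hr at 37 deg C. Steady-Glo luminescence read after 30 min at RT.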
# mIDH1 inhibitor – qHTS for Inhibitors of mutant isocitrate dehydrogenase 1 (IDH1): qHTS; 390,000 compounds, 0.093% hits; Isocitrate dehydrogenase [NADP] cytoplasmic (Homo sapiens), O75874; Potency, µM (series often up to 76.6 µM), for inactives: top-dose activity change, negative = inhibition, most hits filed as inhibitors; IDH1-R132H enzyme, NADPH consumption, diaphorase/resazurin fluorescence; note: potency is the fitted concentration of half-maximal effect; % is set by controls: 0 for no effect and ±100 for the full control effect; nearly all actives have a fitted effect of over 65% in size
#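 IDH1-R132H (0.5 ug/mL) preincubated 30 min with compound, then NADPH (0.016 mM) and alpha-KG (2 mM) added; 80 min at RT, pH 7.5. Remaining NADPH coupled via diaphorase/resazurin to fluorescence (540/590 nm); concentration-response curves normalized to no-enzyme control.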
# 12-LOX inh – Primary qHTS assay for inhibitors of human arachidonate 12S-lipoxygenase (ALOX12): Round 2; 580,000 compounds, 1.1% hits; Polyunsaturated fatty acid lipoxygenase ALOX12 (Homo sapiens), P18054; Potency, µM (series often up to 108 µM), for the others: at the highest dose activity change, negative = inhibition, hits mostly inhibitors; purified 12hLO, xylenol orange hydroperoxide absorbance; note: potency is the fitted concentration of half-maximal effect; % is set by controls: 0 for no effect and ±100 for the full control effect
#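 Purified human 12hLO at 150 nM in 25 mM Hepes, 0.01% Triton X-100, pH 7.0, preincubated 15 min at room temperature with compound. Reaction started with 40 uM arachidonic acid, 30 min at room temperature. Hydroperoxide measured by Fe-xylenol orange, 573/405 nm absorbance ratio.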
# A549 tox-1 – Nrf2 qHTS screen for inhibitors: counterscreen for cytotoxicity | A549 ARE-Fluc cells, CellTiter-Fluor viability, 18-24 h | AID 504648, 2011 | Potency, µM (doses to about 46 µM), without a hit: at the highest dose activity change, negative = cytotoxicity, most hits filed as inhibitors | 390,000 compounds, 0.16% hits; note: potency is the fitted concentration of half-maximal effect; % is set by controls: 0 for no effect and ±100 for the full control effect
#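 A549 ARE_Fluc cells in 5% FBS OPTI-MEM were exposed to compounds in concentration-response for 18-24 h at 37 deg C. Viability was read by CellTiter-Fluor fluorescence (Ex 405/Em 525) after 30 min, before the luciferase read.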
# FLuc counter 3 – Nrf2 qHTS screen for inhibitors: Purified Fluc Biochemical Counterscreen for Hit Validation. shares compounds with Nrf2 block. purified firefly luciferase, luminescence inhibition. Potency, µM (series often up to 57.5 µM), for inactives: at the top dose activity change, negative = inhibition, usual class: inhibitors. 1,400 compounds, 4% hits. AID 720522, 2013; note: potency is the fitted concentration of half-maximal effect; % is set by controls: 0 for no effect and ±100 for the full control effect; nearly all actives have a fitted effect of over 65% in size
# Target sequence (P08659 whole entry, looked up): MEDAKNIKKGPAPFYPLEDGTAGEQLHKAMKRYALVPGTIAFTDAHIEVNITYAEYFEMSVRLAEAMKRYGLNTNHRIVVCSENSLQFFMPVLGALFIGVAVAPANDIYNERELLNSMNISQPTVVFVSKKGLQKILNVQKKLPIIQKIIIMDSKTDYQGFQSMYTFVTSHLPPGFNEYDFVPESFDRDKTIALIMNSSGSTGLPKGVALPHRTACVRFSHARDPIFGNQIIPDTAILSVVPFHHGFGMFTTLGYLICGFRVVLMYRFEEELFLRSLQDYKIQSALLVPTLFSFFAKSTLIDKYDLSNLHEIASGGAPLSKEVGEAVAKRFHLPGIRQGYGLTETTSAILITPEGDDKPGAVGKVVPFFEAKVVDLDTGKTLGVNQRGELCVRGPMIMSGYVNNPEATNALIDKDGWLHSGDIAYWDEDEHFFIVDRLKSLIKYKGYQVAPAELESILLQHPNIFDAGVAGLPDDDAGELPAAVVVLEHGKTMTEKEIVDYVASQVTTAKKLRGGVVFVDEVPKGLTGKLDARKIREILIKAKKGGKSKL
# A549 tox-2 – Nrf2 qHTS screen for inhibitors: A549 ARE-Fluc Cytotoxicity Counterscreen for Hit Validation; shares compounds with Nrf2 block; A549 ARE-Fluc cells, cytotoxicity counterscreen; Potency, µM (titrated, usually from 46.1 µM), for inactives: top-dose activity change, negative = cytotoxicity, most hits filed as inhibitors; 1,400 compounds, 2% hits; AID 720523, 2013;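 note: potency is the fitted concentration of half-maximal effect; cells exposed to compounds for 18 to 24 hours; % is set by controls: 0 for no effect and ±100 for the full control effect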
# Nrf2 ARE inh – Nrf2 qHTS screen for inhibitors: Nrf2 A549 ARE-Fluc Confirmation Assay for Hit Validation | shares compounds with Nrf2 block | A549 ARE-firefly luciferase reporter, luminescence | Potency, µM (titrated, usually from 46.1 µM), for inactives: at the highest dose activity change, negative = inhibition, hits mostly inhibitors | 1,400 compounds, 74% hits | AID 720524, 2013; note: potency is the fitted concentration of half-maximal effect; % is set by controls: 0 for no effect and ±100 for the full control effect; nearly all actives have a fitted effect of over 65% in size
# The depositor's hits bear a star; ? = inconclusive; · = no result given. Unless noted, calls come from the whole dose curve; as a rule, active = well fitted curve in the direction sought with a large enough effect; inconclusive = small, poorly fitted or top-dose-only effect, or another doubt; inactive = no such curve, though single readings can be large; an effect the other way counts as inactive or inconclusive.
SMILES,Nrf2 block,LDHA block,Nrf2 activator,mIDH1 inhibitor,12-LOX inh,A549 tox-1,FLuc counter 3,A549 tox-2,Nrf2 ARE inh
CN(CCCS(=O)(=O)[O-])c1ccc(/C=C/c2ccc3ccccc3[n+]2C)cc1,-33.8%,-4.1,0.4%,-3.6%,?,-9.7%,·,·,·
O=C(NCC(c1ccco1)N1CCCC1)c1ccc(Cl)c(S(=O)(=O)N2CCc3ccccc32)c1 (centres undefined),1.3µM*,-3.3,7.2%,1.1%,8.2%,8.2µM*,-13.6%,-29.1%,·
COc1ccc(-c2nc(-c3c[nH]c(C(=O)N4CCCC4)c3)cs2)cc1,·,2.2,·,·,?,·,·,·,·
Cc1cc(C)n(-c2nc3c(c(=O)n(C)c(=O)n3C)n2C/C=C/c2ccccc2)n1,·,-8.2,·,·,-5.2%,·,·,·,·
COc1ccccc1NS(=O)(=O)c1cc(NC(=O)Nc2cccc(C)c2)ccc1N1CCCCC1,4.2%,-8.5,1.9%,0.9%,-21.7%,0.3%,·,·,·
COc1ccc(NS(=O)(=O)c2cccc(NC(=O)c3ccc(S(=O)(=O)N4CCCCCC4)cc3)c2)cc1,5.8µM*,-9.4,0.2%,-1.3%,·,?,-2.5%,-14.5%,5.8µM*
Cc1cc(C)n(-c2ccc(C(=O)OCC(=O)NC(=O)NC3CCCC3)cc2)n1,·,-2.8,·,·,5.3%,·,·,·,·
CC(=O)Nc1cccc(-c2cnc(N)c(C(=O)c3cccnc3)n2)c1,5.17µM*,-0.6,-4.2%,1.1%,·,?,-14.4%,-23.0%,·
COC(=O)/C(C#N)=C/c1ccc(-c2ccc(S(N)(=O)=O)cc2)o1,-5.8%,-3.3,0.2%,-4.8%,-11.0%,-3.3%,·,·,·
COc1cccc(CNC(=O)c2cccc(S(=O)(=O)N3CCN(c4ccc(F)cc4)CC3)c2)c1,?,-3.7,2.5%,2.4%,-15.3%,-0.3%,0.9%,-1.2%,?
COc1cc2c(cc1OC)C(c1ccc(C)cc1)OC2=O (centres undefined),·,-7.5,·,·,?,·,·,·,·
N#Cc1cc2c(cc1C(=O)C1CC1)OCCO2,·,-7.7,·,·,3.4%,·,·,·,·
O=C(Nc1ccc(Cl)cc1)Nc1ccc(N2CCCC2)c(S(=O)(=O)Nc2ccccc2Cl)c1,3.26µM*,-5.3,2.4%,-0.7%,-14.4%,?,0.4%,?,6.51µM*
CCN(CC)S(=O)(=O)c1cc(NC(=O)Cc2ccc(S(=O)(=O)N3CCOCC3)s2)ccc1Cl,1.3µM*,-3.7,-0.5%,-12.9%,49.1%,?,-11.8%,-23.9%,6.51µM*
COc1ccc2[nH]c(=O)c(COC(=O)c3ccc(F)cc3)cc2c1,·,-23.0,·,·,?,·,·,·,·
COc1ccc(OC)c(NC(=O)CSc2ncnc3c2cnn3-c2ccccc2Cl)c1,4.61µM*,-9.1,3.0%,-4.7%,·,?,-0.3%,-15.0%,·

# From PubChem BioAssay
